# Source: PubChem BioAssay
# Some of the results follow. The source made the active and inactive calls.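 How the source made its calls, unless noted: active means mean inhibition across replicates above about 50% (limit read from the data); inactive means the rest.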
# Molecular target: Sentrin-specific protease 8 (Homo sapiens) (UniProt Q96LD8)
# Assay: SENP8 protease inhibitors, retest, confirmation, biochemical, luminescence, single concentration (AID 488912)
# Settings: Recombinant SENP8, Z-RLRGG-aminoluciferin luminescence, 60 min; at 12.5 µM; hits give high values
# Sentrin-specific protease 8 (Homo sapiens), sequence (Q96LD8 whole entry, looked up): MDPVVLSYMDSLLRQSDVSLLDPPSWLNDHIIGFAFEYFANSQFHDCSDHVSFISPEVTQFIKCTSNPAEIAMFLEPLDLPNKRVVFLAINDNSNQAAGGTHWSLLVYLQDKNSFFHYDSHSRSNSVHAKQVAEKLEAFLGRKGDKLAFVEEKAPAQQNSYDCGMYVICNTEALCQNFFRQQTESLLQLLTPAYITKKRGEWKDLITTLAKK
row,Structure (SMILES),inhibition
1,CN(c1ccc2nc3ccccc3c(=O)n2n1)C1CCCCC1,94.2% (active)
2,CC(=C/c1ccccc1)/C=N/NC(=O)c1cc(C)oc1C,14.3% (inactive)
3,COc1cccc(C(=O)Nc2ccc(N3CCCC3)cc2)c1,95% (active)
4,CC(=O)Nc1cccc(C(=O)OCC(=O)c2ccc3c(c2)OCO3)c1,84.2% (active)
5,C(=N\Nc1ccc2ccccc2n1)/c1ccc2c(c1)OCO2,97.7% (active)
6,Cc1cccc(NC(=O)/C=C/c2ccc3c(c2)OCO3)n1,81.3% (active)
7,Clc1ccc(C2=CSC3=Nc4cccc5cccc(c45)N23)cc1,1.7% (inactive)
8,CC(=O)N(C1=C(Cl)C(=O)c2ccccc2C1=O)c1ccc(C(=O)O)cc1,81.7% (active)
9,CCOc1ccc(-c2nnc(-c3ccco3)o2)cc1,5.3% (inactive)
10,COc1cc(/C=C(\C#N)c2nc3ccccc3[nH]2)ccc1O,95.1% (active)
11,CC(C)n1cnc2c(NCc3ccccc3)cc(OCC3CCN(C)CC3)cc21,57.7% (active)
12,O=C(CSC(=S)N1CCOCC1)c1ccccc1,79.2% (active)
13,CSc1ccc(/C=N/NC(=O)c2cccc(Cl)c2)cc1,36.6% (inactive)
14,Cc1cnc(NC(=O)c2ccccn2)s1,74.2% (active)
15,CCN1C(=O)c2cccc3c(N)ccc1c23,22% (inactive)
16,COc1ccc(-c2cc3ccc(OCc4nn[nH]n4)cc3oc2=O)cc1,64% (active)
17,O=C(Nc1ccc(Cl)cn1)c1ccc2c(c1)OCCO2,-5.1% (inactive)
18,Cc1ccc2nc(-c3ccc(Br)cc3)cn2c1,7.3% (inactive)
19,O=C(Nc1ccn(Cc2ccccc2)n1)c1n[nH]c([N+](=O)[O-])c1Cl,96.4% (active)
20,CCOC(=O)c1ccc(Nc2cc3ccccc3c(=O)[nH]2)cc1,28.7% (inactive)
21,Cc1ccsc1C(=O)OCC(=O)c1cc(C)n(CC2CCCO2)c1C (stereo not drawn),35.3% (inactive)
22,Cn1c(NC(=O)c2ccccc2)nc2ccccc21,55.5% (active)
23,COc1ccc(-c2cn3ccsc3n2)cc1,55.5% (active)
24,O=c1c2cc(-c3ccccc3)sc2nc2n1N=C(c1cccs1)CS2,11.6% (inactive)
25,O=C(/C=C/c1ccc2c(c1)OCCO2)c1ccc(O)cc1,68.6% (active)
26,O=C(Nc1nnc(S(=O)(=O)N2CCCCCC2)s1)c1cccc(Br)c1,42.1% (inactive)
27,O=C(Nc1ccccc1)c1ccc2c(c1)OCCCO2,78.5% (active)
28,Cc1oc2c(c1C(=O)N1CCOCC1)C(=O)c1ccccc1C2=O,27.7% (inactive)
29,c1c2c(cc3sc(N4CCCCC4)nc13)OCCO2,97% (active)

# Molecular target: Sentrin-specific protease 6 (Homo sapiens) (UniProt Q9GZR1)
# Sequence (Q9GZR1 628-1112 limits assumed): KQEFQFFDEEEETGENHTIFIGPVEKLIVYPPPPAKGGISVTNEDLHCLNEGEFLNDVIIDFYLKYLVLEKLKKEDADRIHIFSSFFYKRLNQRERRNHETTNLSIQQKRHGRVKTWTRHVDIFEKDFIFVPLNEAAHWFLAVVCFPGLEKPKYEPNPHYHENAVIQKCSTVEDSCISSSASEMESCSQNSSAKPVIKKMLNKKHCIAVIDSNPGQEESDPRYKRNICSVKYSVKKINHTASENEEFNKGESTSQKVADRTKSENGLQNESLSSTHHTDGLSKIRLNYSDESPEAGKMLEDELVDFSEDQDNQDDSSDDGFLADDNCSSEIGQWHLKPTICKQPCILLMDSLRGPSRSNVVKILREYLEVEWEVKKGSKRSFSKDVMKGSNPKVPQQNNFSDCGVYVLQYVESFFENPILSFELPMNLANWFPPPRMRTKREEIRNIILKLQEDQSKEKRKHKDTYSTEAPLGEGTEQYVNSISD
# Assay: SENP6 protease inhibitors, confirmation, biochemical, luminescence, single concentration (AID 488915;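 active means mean inhibition above about 50% in the one-dose retest, limit read from the data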)
# Settings: recombinant SENP6, Z-RLRGG-aminoluciferin luminescence; at 12.5 µM; hits give high values
row,Structure (SMILES),inhibition
1,CN(c1ccc2nc3ccccc3c(=O)n2n1)C1CCCCC1,94.5% (active)
2,CC(=C/c1ccccc1)/C=N/NC(=O)c1cc(C)oc1C,46.8% (inactive)
3,COc1cccc(C(=O)Nc2ccc(N3CCCC3)cc2)c1,99.7% (active)
4,CC(=O)Nc1cccc(C(=O)OCC(=O)c2ccc3c(c2)OCO3)c1,83.1% (active)
5,C(=N\Nc1ccc2ccccc2n1)/c1ccc2c(c1)OCO2,98.3% (active)
6,Cc1cccc(NC(=O)/C=C/c2ccc3c(c2)OCO3)n1,81% (active)
7,Clc1ccc(C2=CSC3=Nc4cccc5cccc(c45)N23)cc1,55.9% (active)
8,CC(=O)N(C1=C(Cl)C(=O)c2ccccc2C1=O)c1ccc(C(=O)O)cc1,91% (active)
9,CCOc1ccc(-c2nnc(-c3ccco3)o2)cc1,72.1% (active)
10,COc1cc(/C=C(\C#N)c2nc3ccccc3[nH]2)ccc1O,95.1% (active)
11,CC(C)n1cnc2c(NCc3ccccc3)cc(OCC3CCN(C)CC3)cc21,75.3% (active)
12,O=C(CSC(=S)N1CCOCC1)c1ccccc1,77.6% (active)
13,CSc1ccc(/C=N/NC(=O)c2cccc(Cl)c2)cc1,96.5% (active)
14,Cc1cnc(NC(=O)c2ccccn2)s1,75.6% (active)
15,CCN1C(=O)c2cccc3c(N)ccc1c23,41.5% (inactive)
16,COc1ccc(-c2cc3ccc(OCc4nn[nH]n4)cc3oc2=O)cc1,63.1% (active)
17,O=C(Nc1ccc(Cl)cn1)c1ccc2c(c1)OCCO2,71.4% (active)
18,Cc1ccc2nc(-c3ccc(Br)cc3)cn2c1,34.4% (inactive)
19,O=C(Nc1ccn(Cc2ccccc2)n1)c1n[nH]c([N+](=O)[O-])c1Cl,97.3% (active)
20,CCOC(=O)c1ccc(Nc2cc3ccccc3c(=O)[nH]2)cc1,63.5% (active)
21,Cc1ccsc1C(=O)OCC(=O)c1cc(C)n(CC2CCCO2)c1C (stereo not drawn),97.2% (active)
22,Cn1c(NC(=O)c2ccccc2)nc2ccccc21,61.6% (active)
23,COc1ccc(-c2cn3ccsc3n2)cc1,51.2% (active)
24,O=c1c2cc(-c3ccccc3)sc2nc2n1N=C(c1cccs1)CS2,3.2% (inactive)
25,O=C(/C=C/c1ccc2c(c1)OCCO2)c1ccc(O)cc1,59% (active)
26,O=C(Nc1nnc(S(=O)(=O)N2CCCCCC2)s1)c1cccc(Br)c1,31.9% (inactive)
27,O=C(Nc1ccccc1)c1ccc2c(c1)OCCCO2,77.7% (active)
28,Cc1oc2c(c1C(=O)N1CCOCC1)C(=O)c1ccccc1C2=O,61% (active)
29,c1c2c(cc3sc(N4CCCCC4)nc13)OCCO2,98.6% (active)
